In PubChem BioAssay (NCI):
Where “and” joins values, the source holds several entries; their conditions need not be identical. Equal entries are not always repeated. About 79,000 compounds went through this panel and 15% of them were active in at least one assay; those are over-represented in the sample as a whole. Cut-off read from the data, not from the text of the source: active = growth inhibition above about 70%; inactive = the rest.

Tests used:
[1] = NCI Yeast Anticancer Drug Screen. Data for the rad50 strain (AID 155);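 note: 0% = growth of vehicle-only cultures of the same strain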; settings: S. cerevisiae rad50 strain growth inhibition; at 50.0 µM; active compounds read high
Method in brief: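 Genetically altered yeast (DNA repair pathway); compound treatment; growth inhibition vs vehicle ctrl.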

[2] = NCI Yeast Anticancer Drug Screen. Data for the mec2-1 strain (AID 157); settings: S. cerevisiae mec2-1 strain, at 50.0 µM, active compounds read high
Method in brief: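 Cells of the genetically defined mec2-1 yeast strain are incubated with test compound. Inhibition of growth is calculated against vehicle-treated controls.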

[3] = NCI Yeast Anticancer Drug Screen. Data for the sgs1 mgt1 strain (AID 161);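 note: 0% = growth of cultures given vehicle only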; settings: S. cerevisiae sgs1 mgt1 strain, at 50.0 µM, active compounds read high
Method in brief: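 Read-out: growth inhibition vs vehicle controls. Cells: mutant yeast strain deficient in DNA damage repair.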

[4] = NCI Yeast Anticancer Drug Screen. Data for the cln2 rad14 strain (AID 165);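 note: 0% = growth equal to vehicle treated cultures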; settings: S. cerevisiae cln2 rad14 strain, at 50.0 µM, active compounds read high
Method in brief: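 The screen exposed genetically defined yeast (cln2 rad14) to test compounds and scored growth inhibition relative to vehicle-treated controls.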

[5] = NCI Yeast Anticancer Drug Screen. Data for the bub3 strain (AID 167); settings: S. cerevisiae bub3 mutant strain, at 50.0 µM, active compounds read high
Method in brief: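 Yeast carrying a defined mutation is treated with each compound, and growth is compared with that of vehicle-exposed cells to give inhibition.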

[6] = NCI Yeast Anticancer Drug Screen. Data for the mlh1 rad18 strain (AID 175); settings: S. cerevisiae mlh1 rad18 strain growth inhibition; at 50.0 µM; active compounds read high
Method in brief: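 Compound-treated yeast growth, normalised to vehicle controls. Strain bears defined DNA repair mutations.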

Measured: growth inhibition

CN(C)CC1CCCC(CN(C)C)C1=O (centres undefined)
inactive: [1] -13.4% and -21.9% | [2] 26.9% and -9.95% | [3] -16% and -39.5% | [4] 33% and -30.4% | [5] -16.1% and -22.1% | [6] -2% and -13.8%

CC(=O)OCC1OC(n2c(-c3ccccc3)cc(-c3ccccc3)c(C#N)c2=O)C(OC(C)=O)C(OC(C)=O)C1OC(C)=O (centres undefined)
inactive: [1] -14.3% and -1.45% | [2] -3.7% and 6.6% | [3] 1.8% and 3.45% | [4] 23.6% and 0.7% | [5] 5.4% and 3.9% | [6] 16% and -2.25%

CN(/N=C/c1ccccc1)C(=N)N
inactive: [1] -3.6% and 5.4% | [2] -5.4% and 4.15% | [3] -10.2% and 13.2% | [4] -40.6% and 11.2% | [5] -12.8% and -5.6% | [6] -2.3% and 2.05%

CC(=O)OCC1OC(n2cnc3c(N)ncnc32)C(OC(C)=O)C1OC(C)=O (centres undefined)
inactive: [1] 3.05% and 8.1% | [2] -8.9% and -3.3% | [3] 18.8% and 0.2% | [4] 14.2% and 11.4% | [5] 5.3% and -0.8% | [6] 18.1% and -0.25%

O=c1[nH]c(F)nc2c1ncn2C1OC(CO)C(O)C1O (centres undefined)
inactive: [1] -9.5% and -20.3% | [2] -5% and -12.8% | [3] -5.7% and -20.9% | [4] -16.4% and 8.4% | [5] 8.75% and -10.6% | [6] -21.2% and 6%

CC(=O)OCC1OC(n2c(N)c(C#N)c(C)c(C#N)c2=S)C(OC(C)=O)C(OC(C)=O)C1OC(C)=O (centres undefined)
inactive: [1] -25.4% and -28% | [2] -13% and -5.75% | [3] -7.1% and -10.7% | [4] -30.7% and -44.5% | [5] 3.55% and -1.5% | [6] -1.85% and -27.7%

Nc1ncnc2c1ncn2C1(CO)OC(CO)C(O)C1O (centres undefined)
inactive: [1] 13.7% and 3.2% | [2] -9.1% and -6.15% | [3] -13.9% and -0.2% | [4] -0.65% and -23.2% | [5] 5% and 19.4% | [6] 11.2% and -1.25%

CCN(CC)C(=O)N1CCN(C)CC1
inactive: [1] 26.1% and -15.6% | [2] -26.9% and -4.6% | [3] 1.4% and -3.65% | [4] -41.1% and 5.8% | [5] -1.1% and 9.7% | [6] 15.2% and -8%

O=C(O)/C=C/c1cccc(Cl)c1
inactive: [1] 14.2% and -11.2% | [2] 10.2% and -19.9% | [3] 3.25% and -12.2% | [4] -16.1% and 13.5% | [5] -6.7% and -28.2% | [6] 24.8% and 23.6%

O=C1CCCCC1C(O)c1ccc([N+](=O)[O-])cc1 (centres undefined)
inactive: [1] 0.05% and -2.7% | [2] 16.1% and -5.9% | [3] 10.7% and -2.35% | [4] -2.35% and -15.2% | [5] 5.3% and -5.1% | [6] 16.1% and -6.85%

NC(=O)N/N=C/C=C/c1ccccc1
inactive: [1] 18.4% and -1.3% | [2] 12.7% and 3.1% | [3] 6.85% and -6.75% | [4] 7.55% and -20.4% | [5] -0.4% and -14.1% | [6] 5.05% and 6.95%

C1=C(c2cccc3ccccc23)CCCC1
inactive: [1] -2.85% and 18.2% | [2] 7.45% and -4.1% | [3] -12.4% and -5.1% | [4] -0.1% and 8.1% | [5] 2.65% and 11.7% | [6] 6.9% and -9.2%

CC(C)(C)CC(C)(C)c1ccc(O)c(SSc2cc(C(C)(C)CC(C)(C)C)ccc2O)c1
inactive: [1] 4.95% and 11.8% | [2] -16.1% and 4.4% | [3] 7.7% and -8.55% | [4] 13.2% and -17.5% | [5] 11.5% and 0.5% | [6] 6.65% and 24.1%

Cc1ccc(S(=O)(=O)NN=C2C(C)(C)CC2(C)C)cc1
inactive: [1] -21.9% and 21.2% | [2] 1.15% and -11.8% | [3] 8.55% and 6.6% | [4] 13.9% and -23.5% | [5] 6.15% and -2.85% | [6] -24.8% and 3.65%

CC1=C/C(=C(\c2cc(C)c(O)c(C(=O)O)c2)c2c(Cl)ccc(S(=O)(=O)O)c2Cl)C=C(C(=O)O)C1=O
inactive: [1] 25.6% and -15.2% | [2] 0.1% and -0.75% | [3] 22.8% and -4.2% | [4] 21.1% and -2.6% | [5] -3.05% and -7.4% | [6] 41.5% and -2.55%

CC(C)(O)C(I)C[n+]1ccccc1 (centres undefined)
inactive: [1] 38.5% and -7.55% | [2] 41.6% and -2.95% | [3] 50.5% and -28.9% | [4] 4.9% and -6.9% | [5] 39.9% and 0.85% | [6] 46.9% and -7.3%

c1ccc([P+](Cc2ccccc2C[P+](c2ccccc2)(c2ccccc2)c2ccccc2)(c2ccccc2)c2ccccc2)cc1
inactive: [1] -15% and 20.1% | [2] -20.9% and 6.8% | [3] -5.3% and 7.25% | [4] -8.25% and 14.8% | [5] 1.6% and 7.8% | [6] -50% and 12.3%

CC(=O)c1ccc(-c2ccccc2-c2ccccc2)cc1
inactive: [1] -9.3% and 43.7% | [2] 5.95% and 3.5% | [3] 3.6% and 16.4% | [4] -21.2% and -26.1% | [5] -0.3% and 4.35% | [6] 1.15% and 33.1%

Cc1ccc(S(=O)(=O)Nc2cc(=O)[nH]c3c2CCC3)cc1
inactive: [1] -2.05% and 43.4% | [2] -4.75% and 18.3% | [3] 9.25% and -26.8% | [4] -52% and 0.65% | [5] -18% and 24.2% | [6] -6.2% and 2.9%
